Laboratory results reported in PubChem BioAssay AID588382 (National Center for Advancing Translational Sciences (NCATS), 2011).
In all, about 1,300 compounds went through this assay and about 150 (12%) were called active. Not shown: some 30% with an inconclusive outcome. This is one part of a sample in which actives are shown more often than they occur. A number with no mark means an inactive call. Calls follow the shape of the dose curve; as a rule, active = well fitted cell-killing curve with a large enough effect; inconclusive = small, poorly fitted or top-dose-only effect, or effect the other way; inactive = flat fitted curve, though single readings scatter.

assay: qHTS of small molecules that selectively kill Giardia lamblia: Hit Validation in HepG2 cytotox; conditions: cell viability; Potency: HepG2 cytotoxicity; series mostly up to 38.3 µM; activity change, negative = cytotoxicity: at the top concentration;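 also: compound exposure lasted overnight at 37 deg C; nearly all actives have a fitted effect of over 55% in size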;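 as to activity change, negative = cytotoxicity: viability measured as cellular ATP by ATPLite luminescence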
Outline: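 Counterscreen cytotoxicity: ATPLite luminescence (15 min, room temperature) measured in HepG2 cells exposed overnight at 37 deg C to pin-transferred compound (23 nL) after overnight pre-incubation.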
% is scaled to controls: 0 for no effect and ±100 for the full control effect; potency is read from the fitted curve at half-maximal effect.

SMILES	activity change, negative = cytotoxicity [%]	Potency
COCCn1c(C)cc(C(=O)COc2ccc(C)nc2[N+](=O)[O-])c1C	-1.94	–
Cc1ncc([N+](=O)[O-])n1CCOC(=O)NC(NCc1cccnc1)C(Cl)(Cl)Cl (configuration not stated)	-2.24	–
CCc1cccc(NC(=O)CCCSc2nc3ccccc3[nH]2)c1	–	16500 nM (active)
O=C(O)C1CCN(c2ccccc2[N+](=O)[O-])CC1	11.1	–
Clc1ccc2oc(-c3ccccc3)cc(=NCCCN3CCOCC3)c2c1	-1.78	–
COCCNc1cc(NCCOC)c([N+](=O)[O-])cc1[N+](=O)[O-]	3.46	–
Cc1c(Cl)cccc1N=c1c([N+](=O)[O-])nn(-c2ccccc2)n1O	11.6	–
COc1cc(C2CC(=O)Oc3cc(C)c(Cl)c(C)c32)cc(OC)c1OC (configuration not stated)	21.9	–
Cc1cccnc1NC(=O)c1ccc([N+](=O)[O-])o1	5.86	–
Cc1nnc(N/N=C/c2cccs2)[nH]c1=O	–	2070 nM (active)
Nc1ncnc2c1ncn2C1O[C@H](CO)[C@@H](O)[C@@H]1O (some centres not stated)	12.7	–
Cc1ccc(CNC(=O)c2ccc([N+](=O)[O-])o2)cc1	-2.51	–
COc1ccc(-c2cc3ccccc3oc2=O)cc1NC(=O)c1ccc([N+](=O)[O-])o1	-15.1	–
COc1ccc(C(CNC(=O)c2oc3cc(Br)ccc3c2C)N2CCCCC2)cc1 (configuration not stated)	-8.83	–
Cn1nc(N)c2c(-c3ccc(Cl)cc3)c(C#N)c(N)nc21	18.2	–
Cc1ncc([N+](=O)[O-])n1CCOC(=O)c1ccccc1	12.9	–
CCN(CC(=O)NCc1cccs1)C(=O)c1ccc([N+](=O)[O-])o1	-18.8	–
O=[N+]([O-])c1nn(-c2ccccc2)[n+]([O-])c1N1CCN(c2ccccc2F)CC1	8.55	–
CC(=O)N1CCN(c2ccc(S(C)(=O)=O)cc2[N+](=O)[O-])CC1	14.8	–
Cc1ccc(OCC(=O)Nc2nc(C)c(Cl)cc2Cl)c([N+](=O)[O-])n1	18.2	–
COc1ccc(C(=O)C(C)OC(=O)CNC(=O)C2CCCCC2)cc1 (configuration not stated)	22.2	–
CC(=O)N(/N=C/c1ccc([N+](=O)[O-])o1)c1nc2ccccc2c(=O)n1-c1ccccc1	-17.4	–
CS(=O)(=O)N1CCN(c2ccc([N+](=O)[O-])c3cccnc23)CC1	12.2	–

SMILES	activity change, negative = cytotoxicity [%]	Potency
CCN(c1ccccc1)S(=O)(=O)c1cccc(C(=O)OCc2nc3sc(C)c(C)c3c(=O)[nH]2)c1	14.1	–
CCOC(=O)Cc1csc(SCC(=O)NC2CCCCC2)n1	11.9	–
O=C(COc1cccnc1[N+](=O)[O-])Nc1c(Cl)cccc1Cl	5	–
CCOC(=O)N1C(C)CN(/[N+]([O-])=N/Oc2ccc([N+](=O)[O-])cc2[N+](=O)[O-])CC1C (configuration not stated)	5.98	–
OCCOCCNc1ncnc2c1c(-c1ccccc1)cn2-c1ccccc1	1.82	–
COc1ccc(-c2nc(NCCCN(C)C)c3ccccc3n2)cc1	-24.3	–
O=c1/c(=C/c2ccc(O)c([N+](=O)[O-])c2)sc2nc3ccccc3n12	-5.62	–
O=C1C2C3C=CC(C3)C2C(=O)N1Nc1ccc([N+](=O)[O-])cc1[N+](=O)[O-] (configuration not stated)	-9.27	–
O=[N+]([O-])c1cc(S(=O)(=O)N2CCCC2)ccc1N/N=C/c1ccncc1	6.25	–
COc1ccc2cc(-c3cc(C(=O)OCC(=O)Nc4c(C)n(C)n(-c5ccccc5)c4=O)c4ccccc4n3)ccc2c1	–	464 nM (active)
O=C(Nc1ncc([N+](=O)[O-])s1)c1cccc([N+](=O)[O-])c1	–	3290 nM (active)
COC(=O)Nc1nc2ccc(C(=O)c3cccs3)cc2[nH]1	20.5	–
Cc1ccc(C(=O)Nc2ncc([N+](=O)[O-])s2)cc1	–	6560 nM (active)
CC1CCN(c2c([N+](=O)[O-])nn(-c3ccc4c(c3)OCCO4)[n+]2[O-])CC1	0.373	–
Cc1ccn(-c2ccc(NC(=O)c3cccs3)cc2)n1	–	9270 nM (active)
COc1ccc(/C=N/Nc2cc(C)nc3c(C)cccc23)cc1	–	13100 nM (active)
COc1cccc(CSc2nc3ccncc3[nH]2)c1	–	4650 nM (active)
Cc1ccc(C(=O)c2c3ccc([N+](=O)[O-])cc3[n+]([O-])n2CCCC(N)=O)cc1	-12.8	–
Cc1ccc(S(=O)(=O)N2[C@@H](c3ccccc3)C(C(=O)O)=CC[C@H]2c2cccc(Cl)c2)cc1	6.16	–
CN(C)CCCN=c1cc(-c2ccccc2)oc2ccc(Cl)cc12	-8.36	–
CN(C)CCCn1cnc2c(c1=N)C(c1ccccc1)c1ccc3ccccc3c1O2 (configuration not stated)	–	2070 nM (active)
O=C(c1ccc([N+](=O)[O-])o1)N1CCOCC1	-15.8	–
O=C(NC1CCS(=O)(=O)C1)c1ccc(N2CCCCC2)c([N+](=O)[O-])c1 (configuration not stated)	20.8	–

SMILES	activity change, negative = cytotoxicity [%]	Potency
COc1cc2c(c3oc(-c4ccccc4)cc(=O)c13)C=CC(C)(C)O2	15	–
Clc1ccc(CSc2nc3ccncc3[nH]2)cc1	–	1170 nM (active)
COc1ccc2nc(C)cc(N/N=C/c3ccc(F)cc3)c2c1	–	2330 nM (active)
O=C(NCc1ccccn1)C1CCCN(S(=O)(=O)c2cc(Cl)ccc2Cl)C1 (configuration not stated)	–	3690 nM (active)
NCCCn1c(C(=O)c2ccc(Cl)cc2)c2ccc(C(F)(F)F)cc2[n+]1[O-]	0.602	–
Cc1ccc(OCC(=O)Nc2ccc(C)c(F)c2)c([N+](=O)[O-])n1	-7.99	–
O=[N+]([O-])c1nn(-c2ccc3c(c2)OCCO3)n(O)c1=NC1CCN(Cc2ccccc2)CC1	-1.51	–
CC(=O)Nc1ccc(NS(=O)(=O)c2ccc(C)cc2)c([N+](=O)[O-])c1	11.2	–
Cc1ccc(C)c(Sc2ccc(NC(=O)CCl)cc2)c1	-24.4	–
COC1C(OC(=O)/C=C/C=C/C=C/C=C/C(=O)O)CCC2(CO2)C1C1(C)OC1CC=C(C)C (configuration not stated) (tested in a mixture with another compound)	21.4	–
Cc1cc(N/N=C/c2ccc([N+](=O)[O-])o2)nc2ccccc12	-6.07	–
C=C1C=C(C)n2ncc(C(=O)Nc3ccc(C)cn3)c2N1	-8.35	–
CC(=O)c1sc(NC(=O)c2ccc(C)c(C)c2)nc1C	-14.5	–
O=C1NC(=O)/C(=C\c2ccc(Oc3ccc([N+](=O)[O-])cn3)cc2)S1	-15.5	–
O=C(c1ccc(CSc2nc3ccncc3[nH]2)cc1)N1CCCCCC1	–	927 nM (active)
O=C(Nc1cccc(Cl)c1N1CCOCC1)c1ccc([N+](=O)[O-])o1	2.72	–
O=C(COC(=O)c1ccccc1)Nc1ncc([N+](=O)[O-])s1	16.8	–
CCNc1ccc(N=Nc2c(C)n(C)n(-c3ccccc3)c2=O)cc1	1.86	–
Cc1ccc(CSc2nc3ccncc3[nH]2)cc1	–	369 nM (active)
O=[N+]([O-])c1cccc(S(=O)(=O)c2ccc(NCCOCCO)c([N+](=O)[O-])c2)c1	22.6	–
CCC(=O)N1CCN(c2ccc(Cl)cc2NC(=O)c2ccc([N+](=O)[O-])o2)CC1	13	–
